14 molecules from PubChem BioAssay can be followed below.

A word on the inhibition: it is the relative decrease from the control value, in per cent.

The source made the active and inactive calls.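 Rule for the calls, unless noted: active = inhibition at or above 50% at 10 µM; inactive = inhibition below 50%.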

A short description of experiment [1]: inhibitors of TNFa-induced NFkB p65 translocation, primary screen, imaging, HUVEC, MLSMR starter and 10KST1 sets (AID 438;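 active = inhibition above 20% together with a positive visual image hit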;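 note: compound added about 3h40 before a 20 min TNFalpha stimulation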;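 for inhibition: signal is the nuclear over cytoplasmic p65 intensity ratio per well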). Particulars: HUVEC TNFa-induced p65 nuclear translocation; cell count: measured here: nuclei count (cytotoxicity indicator), at 2.08 µM; inhibition: at 2 µM, stronger effect = higher value, 0% TNFa-plus-vehicle, 100% no-TNFa wells.
Experiment [2] in a line: inhibitors of mutant huntingtin aggregation, primary screen, imaging, exon1htt(103Q)mCFP cells, high-content imaging (AID 483;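 active = visual image review flags a hit and inhibition of aggregation exceeds 20%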;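 note: compound exposure lasted 3 days before fixation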;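 for nuclei count: percent of the per-plate median nuclei count of sample wells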). The following applies: exon1htt(103Q)mCFP cell line, aggregate imaging, at 2 µM; inhibition of aggregation: stronger effect = higher value; nuclei count: measured here: cell count, toxicity.
Experiment [3] can be described thus: inhibitors of E-selectin induction by TNFa, primary screen, imaging, HUVEC, immunofluorescence, MLSMR starter and 10KST1 sets (AID 487;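 active = visually confirmed hit in the image check and inhibition above 20%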;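 for inhibition: signal is fraction of cell area covered by stained E-selectin grains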;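 for nuclei count: 100% = median nuclei count of all wells on the same plate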). Particulars: HUVEC TNFalpha-induced E-selectin immunofluorescence imaging, at 2 µM; inhibition: stronger effect = higher value; nuclei count: measured here: cell number, toxicity.
Experiment [4] addresses Voltage-gated potassium channel subunit beta-2 (Rattus norvegicus) (UniProt P62483). Briefly: KvBeta enzyme negative modulators, primary screen, biochemical, NADPH fluorescence (AID 622;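 active = fluorescence slope higher than the sample average by over 3 SD, cut at about -0.22 in these data, passing the limit was not always enough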;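 note: slope of raw intensity against log time taken from 70 to 1610 s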). The following applies: recombinant KvBeta, 4-cyanobenzaldehyde reduction, at 10 µM, stronger effect = higher value.
The target is the same in experiment [5]. In words: KvBeta positive modulators, primary screen, biochemical, NADPH fluorescence (AID 623;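 active = NADPH fluorescence slope more negative than the mean of all samples by about 3 SD, 99.7% confidence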;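 note: fluorescence intensity change per second fitted from 20 to 320 s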). The following applies: Recombinant KvBeta, NADPH fluorescence decrease slope, 10 min; at 10 µM; stronger effect = lower value.
The target in experiment [6] is Alpha-2C adrenergic receptor (Homo sapiens) (UniProt P18825). In words: modulators of alpha2C/GIRK thallium flux, primary screen, cell-based, HEK293 alpha2C/GIRK1/2 (AID 624;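 active = fluorescence slope after compound addition differing from the mean of all screened samples at 99.7% confidence, in either direction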;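 note: slope of fluorescence ratio to pre-addition baseline per second over 15 to 24 s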). Particulars: thallium flux BTC fluorescence, at 10 µM, actives lie on both sides.
Experiment [7] can be described thus: inhibitors of Sendai virus-induced IRF3 signaling, primary screen, TLR/RLR signaling modifier project, cell-based, Sendai virus stimulus, luciferase, 10K MLSCN set (AID 602276).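 Note: firefly luciferase from ISG56 promoter only with Renilla not read in this screen; 0% = Sendai virus plus DMSO and 100% = medium plus DMSO without virus.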 The following applies: HEK293 RL24 IRF3 luciferase reporter, at 10 µM, stronger effect = higher value. (A reporter such as luciferase makes a cellular process visible.)
A short description of experiment [8]: inhibitors of poly I:C-induced TLR3 signaling, primary screen, cell-based, poly I:C stimulus, luciferase, 10K MLSCN set (AID 602277;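 active = inhibition of the reporter signal at or above 50%; inactive = inhibition below 50%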). Particulars: HEK293-TLR3 RL24 IRF3 luciferase reporter, at 10 µM, stronger effect = higher value.

Voltage-gated potassium channel subunit beta-2 (Rattus norvegicus), sequence (P62483 whole entry, looked up): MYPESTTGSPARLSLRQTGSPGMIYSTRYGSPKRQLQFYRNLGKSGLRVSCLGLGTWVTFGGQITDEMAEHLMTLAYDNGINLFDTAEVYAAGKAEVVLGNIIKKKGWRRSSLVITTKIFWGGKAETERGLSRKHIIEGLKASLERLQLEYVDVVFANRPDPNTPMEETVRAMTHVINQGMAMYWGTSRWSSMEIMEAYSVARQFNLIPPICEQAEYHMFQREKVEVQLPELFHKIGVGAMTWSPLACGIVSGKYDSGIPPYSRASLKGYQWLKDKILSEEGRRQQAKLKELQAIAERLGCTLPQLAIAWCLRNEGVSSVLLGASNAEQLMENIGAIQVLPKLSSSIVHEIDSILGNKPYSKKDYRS
Alpha-2C adrenergic receptor (Homo sapiens), sequence (P18825 whole entry, looked up): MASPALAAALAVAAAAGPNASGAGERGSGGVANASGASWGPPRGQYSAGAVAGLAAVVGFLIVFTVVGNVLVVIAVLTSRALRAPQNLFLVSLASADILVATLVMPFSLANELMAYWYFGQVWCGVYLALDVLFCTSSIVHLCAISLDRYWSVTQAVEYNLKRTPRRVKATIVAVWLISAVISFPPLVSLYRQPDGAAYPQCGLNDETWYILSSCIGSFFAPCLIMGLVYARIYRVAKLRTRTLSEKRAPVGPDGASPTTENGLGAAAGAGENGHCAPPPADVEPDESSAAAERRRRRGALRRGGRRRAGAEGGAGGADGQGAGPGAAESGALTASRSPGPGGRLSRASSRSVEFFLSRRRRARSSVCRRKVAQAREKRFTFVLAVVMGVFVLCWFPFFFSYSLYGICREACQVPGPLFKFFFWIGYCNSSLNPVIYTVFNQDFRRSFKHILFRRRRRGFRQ

Consider `CCOc1cc(C2NC(=O)NC(O)(C(F)(F)F)C2C(=O)c2ccccc2)ccc1OC` (centres undefined), for which the cell count in experiment [1] stood at 383. The inhibition in experiment [1] is 6.8% (inactive); in experiment [3] it was -51% (inactive); in experiment [7] it was 5.58% (inactive); in experiment [8] it was 11.7% (inactive). Besides, the inhibition of aggregation in experiment [2] was 4.9% (inactive). Besides, the nuclei count in experiment [2] was determined as 86.1%; in experiment [3], 121%. Moreover, the fluorescence slope in experiment [4] is -0.378 (inactive). The NADPH fluorescence slope in experiment [5] is 3.5e-05 (inactive). Besides, in experiment [6], the slope was 0.00542 (inactive).

Turning to `COC(=O)C1CCN(C(=O)NC(C)(C)C)CC1`, in experiment [1], the cell count worked out at 307. The inhibition in experiment [1] is -4.5% (inactive); in experiment [3], -37.4% (inactive); in experiment [7] it was 5.02% (inactive); in experiment [8], 14.9% (inactive). Also, in experiment [2], the inhibition of aggregation is 14.5% (inactive). Also, the nuclei count in experiment [2] came out at 82.1%; in experiment [3], 99.6%. The fluorescence slope in experiment [4] was -0.618 (inactive). Besides, the NADPH fluorescence slope in experiment [5] was -4.3e-05 (inactive). Also, in experiment [6], the slope is 0.00637 (inactive).

As to `COC(=O)CSc1ncccc1-c1nc2ccccc2[nH]1`, the cell count in experiment [1] was determined as 473. In addition, the inhibition was -4.5% (inactive) in experiment [1], -48.5% (inactive) in experiment [3], -16.6% (inactive) in experiment [7] and -32.8% (inactive) in experiment [8]. Moreover, in experiment [2], the inhibition of aggregation was -2% (inactive). Also, the nuclei count turned out to be 111% in experiment [2] and 99.2% in experiment [3]. For the same molecule, the fluorescence slope in experiment [4] is -0.512 (inactive). The NADPH fluorescence slope in experiment [5] is 3.1e-05 (inactive). The slope in experiment [6] was 0.00493 (inactive).

`CCCn1c(=O)c2ccccc2n2c(SCCOc3ccccc3F)nnc12`: the cell count in experiment [1] was determined as 574. Moreover, the inhibition in experiment [1] is -10.2% (inactive); in experiment [3], 0.6% (inactive); in experiment [7], -3.21% (inactive); in experiment [8], -3.55% (inactive). In experiment [2], the inhibition of aggregation is 4.4% (inactive). Further, the nuclei count in experiment [2] is 85.2%; in experiment [3], 156%. Moreover, the fluorescence slope in experiment [4] is -0.477 (inactive). In addition, the NADPH fluorescence slope in experiment [5] is 4.6e-05 (inactive). Moreover, in experiment [6], the slope was 0.00598 (inactive).

Take `Cc1cc(NC(=O)c2ccc3c(c2)C(=O)N(Cc2cccnc2)C3=O)no1`: in experiment [1], the cell count came out at 770. Also, the inhibition in experiment [1] is -6.4% (inactive); in experiment [3], -127% (inactive); in experiment [7], -5.06% (inactive); in experiment [8] it was -11.7% (inactive). For the same molecule, in experiment [2], the inhibition of aggregation is 1.8% (inactive). The nuclei count in experiment [2] is 107%; in experiment [3] it was 128%. The fluorescence slope in experiment [4] was -0.615 (inactive). In addition, the NADPH fluorescence slope in experiment [5] was 1.2e-05 (inactive). In addition, in experiment [6], the slope is 0.00422 (inactive).

Consider `CC(C)c1ccc(-c2nc(N3CCOCC3)[nH]c(=O)c2C#N)cc1`, for which the cell count in experiment [1] came out at 321. Also, the inhibition in experiment [1] is -8.9% (inactive); in experiment [3], -32.8% (inactive); in experiment [7], 13.1% (inactive); in experiment [8], 13.1% (inactive). For the same molecule, in experiment [2], the inhibition of aggregation is -12% (inactive). Also, the nuclei count in experiment [2] was determined as 95.4%; in experiment [3] it was 114%. Further, the fluorescence slope in experiment [4] was -0.405 (inactive). In addition, in experiment [5], the NADPH fluorescence slope is -2e-05 (inactive). Further, in experiment [6], the slope is 0.00599 (inactive).

As for `O=C(c1ccc(Br)o1)N(c1ccc(Br)cc1)C1C=CS(=O)(=O)C1` (centres undefined), in experiment [1], the cell count stood at 553. The inhibition in experiment [1] is -21.1% (inactive); in experiment [3], -74.4% (inactive); in experiment [7], -8.65% (inactive); in experiment [8], -3.46% (inactive). For the same molecule, the inhibition of aggregation in experiment [2] was 4.2% (inactive). Further, the values for the nuclei count in experiment [2] and in experiment [3] were 108% and 121%, respectively. In experiment [4], the fluorescence slope is -0.377 (inactive). Also, the NADPH fluorescence slope in experiment [5] is 3.2e-05 (inactive). Moreover, in experiment [6], the slope was 0.00592 (inactive).

For the molecule `CCNC(=O)CC1C(=O)N(c2ccccc2)C(=O)N1CCC(C)C` (centres undefined), the cell count in experiment [1] came out at 339. The inhibition in experiment [1] is 2.8% (inactive); in experiment [3], -62.6% (inactive); in experiment [7] it was 8.08% (inactive); in experiment [8] it was 31.4% (inactive). The inhibition of aggregation in experiment [2] is 3.6% (inactive). Further, the nuclei count in experiment [2] came to 104%; in experiment [3], 97.9%. Besides, the fluorescence slope in experiment [4] is -0.512 (inactive). Also, the NADPH fluorescence slope in experiment [5] was -3.8e-05 (inactive). For the same molecule, in experiment [6], the slope was 0.00552 (inactive).

For the molecule `Cc1cc2c(cc1C)-c1nnnn1C(C)(C)C2`, the cell count in experiment [1] came to 655. Besides, the inhibition in experiment [1] is 2.4% (inactive); in experiment [3], 67.5% (active); in experiment [7] it was -16.2% (inactive); in experiment [8] it was 82.3% (active). For the same molecule, the inhibition of aggregation in experiment [2] is 13.2% (inactive). The figures for the nuclei count in experiment [2] and in experiment [3] were 91.6% and 88.2%, respectively. Further, in experiment [4], the fluorescence slope is -0.421 (inactive). Further, in experiment [5], the NADPH fluorescence slope is -3e-05 (inactive). Besides, in experiment [6], the slope is 0.00748 (inactive).

As to `COCCN(CCOC)S(=O)(=O)c1ccc(C(=O)Nc2nnc(C3CC3)o2)cc1`, the cell count in experiment [1] was 390. Moreover, the inhibition is -0.2% (inactive) in experiment [1], 44.1% (inactive) in experiment [3], 16.9% (inactive) in experiment [7] and 24.5% (inactive) in experiment [8]. In addition, the inhibition of aggregation in experiment [2] was 0% (inactive). Also, the nuclei count in experiment [2] was determined as 102%; in experiment [3], 100%. Besides, the fluorescence slope in experiment [4] was -0.484 (inactive). In addition, the NADPH fluorescence slope in experiment [5] is -3.8e-05 (inactive). Also, the slope in experiment [6] was 0.00677 (inactive).

With `COC(=O)c1ccc(NC(=O)C2CC(=O)N(c3cc(C)ccc3C)C2)cc1` (centres undefined), the cell count in experiment [1] turned out to be 504. Besides, the inhibition in experiment [1] was 6.6% (inactive); in experiment [3], -29.9% (inactive); in experiment [7], -15.3% (inactive); in experiment [8] it was -26.3% (inactive). Further, the inhibition of aggregation in experiment [2] is 8.1% (inactive). The nuclei count in experiment [2] was 92.6%; in experiment [3], 95.1%. In experiment [4], the fluorescence slope is -0.587 (inactive). In addition, the NADPH fluorescence slope in experiment [5] was -9.6e-06 (inactive). In experiment [6], the slope was 0.00549 (inactive).

`COc1ccc(C(=O)N2CCSC2=S)cc1OC`: the cell count in experiment [1] was determined as 677. Besides, the inhibition in experiment [1] was -19.3% (inactive); in experiment [3], 55.8% (inactive); in experiment [7] it was 4.55% (inactive); in experiment [8], 15% (inactive). In addition, the inhibition of aggregation in experiment [2] was -13.4% (inactive). Also, the nuclei count in experiment [2] was found to be 97.5%; in experiment [3] it was 82.9%. Further, in experiment [4], the fluorescence slope is -0.457 (inactive). Moreover, in experiment [5], the NADPH fluorescence slope is -2.6e-05 (inactive). In addition, in experiment [6], the slope is 0.00338 (inactive).

In the case of `CC1C(=O)C(C)C(c2cccs2)NC1c1cccs1` (centres undefined), the cell count in experiment [1] stood at 295. Also, the inhibition in experiment [1] was -1.4% (inactive); in experiment [3] it was 13.7% (inactive); in experiment [7], 3.78% (inactive); in experiment [8], 3.34% (inactive). Further, the inhibition of aggregation in experiment [2] is 10.2% (inactive). In addition, the nuclei count in experiment [2] is 68.6%; in experiment [3], 87.4%. Also, the fluorescence slope in experiment [4] was -0.501 (inactive). For the same molecule, the NADPH fluorescence slope in experiment [5] is 9.3e-06 (inactive). In addition, the slope in experiment [6] was 0.00548 (inactive).

As for `CCCCN1C(=O)C2C(C(=O)Nc3cccc(OC)c3)C3C=CC2(O3)C1C(=O)NC1CCCCC1C` (centres undefined), the cell count in experiment [1] came to 423. For the same molecule, the inhibition in experiment [1] is 3.1% (inactive); in experiment [3], -50% (inactive); in experiment [7] it was 14.1% (inactive); in experiment [8], 24.4% (inactive). For the same molecule, the inhibition of aggregation in experiment [2] is 1.7% (inactive). The nuclei count in experiment [2] amounted to 109%; in experiment [3] it was 112%. Further, the fluorescence slope in experiment [4] was -0.503 (inactive). The NADPH fluorescence slope in experiment [5] is -2.7e-05 (inactive). In addition, in experiment [6], the slope is 0.00569 (inactive).
